# Screens: PubChem, National Center for Advancing Translational Sciences (NCATS)
# JMJD2E inh – blocks human JMJD2E demethylase activity; JMJD2E catalytic domain, FDH-coupled NADH fluorescence (FDH is formaldehyde dehydrogenase); B2RXH2; actives 1.6% (n = 230,000); Potency, µM (doses to about 57.1 µM), for the others: at the top dose activity change, negative = inhibition, hits mostly inhibitors; AID 2147; active = well fitted inhibition curve with a large enough effect, not every such curve was filed as active; inconclusive = small, poorly fitted or top-dose-only effect, or another doubt; inactive = no such curve, though single readings can be large or run the other way;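 note: potency is the fitted concentration of half-maximal effect; 0% = wells with enzyme and -100% = buffer wells without enzyme; nearly all actives have a fitted effect of over 50% in size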
# Target sequence (B2RXH2 1-337 limits assumed): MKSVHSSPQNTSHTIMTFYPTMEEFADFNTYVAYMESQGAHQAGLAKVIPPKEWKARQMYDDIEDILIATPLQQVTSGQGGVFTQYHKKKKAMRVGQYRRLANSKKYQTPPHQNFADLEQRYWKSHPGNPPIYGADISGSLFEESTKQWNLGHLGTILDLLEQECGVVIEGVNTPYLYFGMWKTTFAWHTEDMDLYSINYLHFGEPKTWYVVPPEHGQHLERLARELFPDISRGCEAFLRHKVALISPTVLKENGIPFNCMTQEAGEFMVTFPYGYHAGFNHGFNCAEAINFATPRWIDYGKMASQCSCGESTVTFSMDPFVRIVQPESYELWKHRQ
# Sfp PPTase inh – inhibitors of Bacillus subtilis Sfp phosphopantetheinyl transferase. actives 3.5% (n = 310,000). AID 1490. Potency, µM, for the others: largest response in the series, negative = inhibition, most hits filed as inhibitors. Biochemical Sfp PPTase activity, qHTS. Q9F4F7;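 note: the enzyme is Sfp with the accession as filed and its product quenches rhodamine fluorescence; potency is the fitted concentration of half-maximal effect; 0% = enzyme reaction without inhibitor and -100% = no enzyme wells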
#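 Reaction rates are the 30-min fluorescence difference (ex 525, em 598 nm) in wells containing 15 nM Sfp, 5 uM rhodamine-CoA and 12.5 uM BHQ-2-YbbR at pH 7.6 with 10 mM MgCl2.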
# Tau fluor cs – counter-screen for tau fibril formation inhibitors; tau K18 P301L Alexa594 fluorescence, heparin fibrillization; Potency, µM (top dose mostly 57.7 µM), for the others: at the top dose activity change, negative = decrease; actives 0.93% (n = 280,000); AID 1463; note: potency is the fitted concentration of half-maximal effect; nearly all actives have a fitted effect of over 55% in size
#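 Human K18 P301L tau (15 uM unlabeled plus 0.24 uM Alexa 594-labeled, final) in 100 mM sodium acetate pH 7 was mixed with compound and 20 uM heparin and incubated 6 hr at 37 C.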
# Tau ThT inhib – tau fibrillization inhibition (ThT binding). recombinant tau K18 P301L (four-repeat tau fragment), heparin-induced fibrillization, ThT fluorescence. P10636. Potency, µM (top dose mostly 57.4 µM), for the others: at the highest dose activity, negative = inhibition, most hits filed as inhibitors. actives 2.1% (n = 270,000); note: potency is the fitted concentration of half-maximal effect; nearly all actives have a fitted effect of over 55% in size
# Target sequence (P10636 561-689 P618L limits assumed): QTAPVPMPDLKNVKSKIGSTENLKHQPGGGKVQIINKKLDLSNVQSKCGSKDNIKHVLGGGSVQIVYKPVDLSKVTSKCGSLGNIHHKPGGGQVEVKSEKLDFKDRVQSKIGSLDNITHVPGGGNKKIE
#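 Recombinant human tau K18 fragment […] carrying P301L, 15 uM unlabeled plus 0.24 uM Alexa 594-labeled, was fibrillized with 20 uM heparin in 100 mM sodium acetate pH 7 for 6 hr at 37 C; 30 uM ThT fluorescence read after 1 hr.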
# Coupling enz – counter-screen for Giardia aldolase inhibitors: coupling enzyme system. coupling enzyme system counterscreen, AmpLite Red fluorescence. activity change, negative = inhibition, % at 58.2 µM, hits read low. actives 0.67% (n = 290,000). AID 2472; in the data active = activity change below about -30%
#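 First, compound is pin-transferred into glyceraldehyde-3-phosphate coupling-enzyme reagent at 57.5 uM final and held 10 min at RT. Next, substrate, coupling system and AmpLite Red are added. After 20 min RT, fluorescence (525/598 nm) is read.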
# Tau FP inhib – tau fibrillization inhibition (FP) | K18 P301L tau heparin fibrillization, Alexa594 FP, 6 h | P10636 | AID 1468 | actives 0.39% (n = 280,000) | Potency, µM (highest dose often 57.7 µM), for the others: at the highest dose activity, negative = inhibition, usual class: inhibitors; note: potency is the fitted concentration of half-maximal effect; nearly all actives have a fitted effect of over 55% in size
#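 Recombinant K18 P301L […], labeled with Alexa 594 at 0.24 uM over 15 uM unlabeled; heparin inducer 20 uM final; 37 C, 6 hr; FP endpoint.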
# Starred values were filed as active, the others as inactive; ? = inconclusive; · = no result shown; [ ] = remark or other dose. A selection: hits, their analogues and other compounds. The true share with any hit is near 5.3%. Unless noted, calls come from the whole dose curve; as a rule, active = well fitted curve in the direction sought with a large enough effect; inconclusive = small, poorly fitted or top-dose-only effect, or another doubt; inactive = no such curve, though single readings can be large; an effect the other way counts as inactive or inconclusive. Unless noted, % is set by controls: 0 for no effect and ±100 for the full control effect.
SMILES,JMJD2E inh,Sfp PPTase inh,Tau fluor cs,Tau ThT inhib,Coupling enz,Tau FP inhib
O=C(O)c1ccc(N/N=C/c2ccc(-c3cccc(Cl)c3)o2)cc1,?,-22%,20µM*[quencher],·,6,3%
CCCC(=O)C1=C(c2ccccc2)C(C#N)(C#N)C(C#N)=C1N,?,28µM*,?,28µM*,-15,?
COc1ccc2oc(=O)cc(CN3CCN(C(=O)c4ccccc4Br)CC3)c2c1,·,·,-7%,-10%,·,-1%
O=C(O)Cn1cnc2scc(-c3cccs3)c2c1=O,?,56µM*,-6%,-8%,7,4%
CCc1ccc(-n2c(=O)c3c(C)c(C)sc3n(CC(=O)NCc3ccc(C)cc3)c2=O)cc1,·,·,1%,-1%,·,-6%
CC1CCCCC1NC(=S)NC(=O)c1sc2ccccc2c1Cl (centres undefined),-10%,32µM*,-4%,-11%,-8,2%
Cc1ccc(-c2csc3nc(C)n(N)c(=O)c23)o1,-7%,-7%,-9%,?,-3,2%
CCN(CC)S(=O)(=O)c1ccc(O)c(NS(=O)(=O)c2ccccc2F)c1,-7%,50µM*,-1%,1%,7,-1%
CCCc1cc(=O)[nH]c(SCc2nc(-c3ccc(OC)cc3)no2)n1,·,·,-18%,-17%,·,-9%
COc1ccc(S(=O)(=O)Nc2nnc(C(C)(C)C)s2)cc1,10%,18µM*,-7%,?,2,-15%
O=c1cc(O)n(-c2ccccc2)c(=S)[nH]1,-11%,35µM*,-7%,?,2,-10%
O=C1c2ccccc2-c2onc3ccc(Oc4ccccc4)c1c23,-10%,1%,6.3µM*[quencher],4.5µM*,0,?
O=c1[nH]c(S)nc2sc3c(c12)CCCC3,?,45µM*,-12%,?,9,-7%
CN(C)c1ccc(/C=N/NC(=O)c2cc(-c3ccc4c(c3)OCO4)n[nH]2)cc1,?,-4%,?,2.5µM*,1,11%
Cn1c(=O)n(Cc2ccco2)c(=N)c2c3c(sc21)CCC3,-1%,-11%,-4%,-2%,4,0%
CCCCCCCCCCCCCCOc1ccc(C(=O)O)o1,·,2%,·,·,9,·
C[C@@H]1C(=O)N(S(=O)(=O)c2ccccc2[N+](=O)[O-])[C@H]1c1ccc(-c2ccccc2)cc1,·,16%,·,·,14,·
CC1Cc2ccccc2N1S(=O)(=O)c1nnc(NC(=O)c2ccccc2Br)s1 (centres undefined),·,·,?,13µM*,·,-3%
CCOC(=O)C1=C(C)N=c2s/c(=C\c3ccc(OCC(=O)O)cc3)c(=O)n2C1c1ccccc1 (centres undefined),·,-1%,·,·,5,·
Cc1cccc(NC(=O)c2c(N)sc3c2CCC(C)C3)c1 (centres undefined),·,·,?,8.9µM*,·,-15%
COc1cc(C(=O)OCCN2CCOCC2)ccc1O,-4%,10%,4%,-9%,0,2%
C/C(CC1CC(COCCC(C)C)OC1=O)=N\NC(N)=S (centres undefined),5%,79µM*,2%,-1%,-1,2%
CC(=O)Nc1ccc(-c2cn3ccsc3n2)cc1,-4%,11%,-6%,-18%,-2,-2%
Cc1ccc(CNC(=O)N2CCN(c3ccc(C)cc3)CC2)cc1,·,8%,·,·,7,·
CC(=O)c1sc2nc(-c3ccc(C)cc3)c3c(c2c1N)CCCC3,?,35µM*,?,?,1,9%
SMILES,JMJD2E inh,Sfp PPTase inh,Tau fluor cs,Tau ThT inhib,Coupling enz,Tau FP inhib
COCCNC(=O)c1ccc(-n2c(-c3ccccc3)cc3c2CCC(C)C3)cc1 (centres undefined),·,·,?,-8%,·,8%
CCn1c(=O)c2sccc2n2c(CCC(=O)Nc3ccc(F)cc3)nnc12,·,·,-16%,-7%,·,-12%
Cc1cn2c(=O)cc(COC(=O)c3ccc(NC(=O)c4ccc(C(C)(C)C)cc4)cc3)nc2s1,·,·,-21%,3%,·,6%
Oc1ccc(C(=S)N2CCCCC2)cc1,4%,50µM*,-12%,-4%,1,-3%
O=C1CSC(=NC2CCCCC2)N1,4%,-5%,-8%,22µM*,1,?
COc1ccc(/C=N/Nc2nc3ccccc3[nH]2)c(OC)c1OC,?,-14%,?,?,-1,13%
Cc1ccc(-n2c(-c3cc(-c4ccco4)[nH]n3)n[nH]c2=S)c(Br)c1,-7%,50µM*,-25%,·,-3,-9%
S=c1[nH]nc(COc2ccccc2)n1/N=C/c1cccs1,-7%,79µM*,2%,4%,12,6%
COC(=O)N[C@@H](/C=C/c1ccccc1)C[N+](=O)[O-],4%,14%,-5%,1%,3,-5%
COc1ccc(Br)cc1CN(C)CC(=O)NCc1ccc(F)cc1,·,79µM*,·,·,3,·
O=C(Cn1c(=O)c2cccn2c2ccccc21)NCCc1ccccc1,·,18%,?,18%,·,14µM*
CCc1cccc(NC(=S)N(CCOC)C(C)c2ccco2)c1 (centres undefined),-2%,56µM*,9%,11%,-21,4%
CC(C)N(C)CCOC(=O)/C=C/c1ccccc1,-1%,8%,6%,3%,4,-4%
S=c1[nH]nc(COc2ccccc2)n1/N=C/c1cccnc1,-4%,-5%,-1%,-6%,5,-5%
Cc1ccccc1C(=O)Oc1ccc(Br)cc1C(=S)N1CCCC1,-6%,-1%,-25%,-12%,·,-16%
CCOC(=O)C1=C(C)N(c2ccc(C)cc2)C(=O)/C1=C\c1ccc(O)c(OC)c1,2.2µM*,45µM*,?,25µM*,-17,?
Cc1ccc(CCNS(=O)(=O)c2cc(-c3cc(C)no3)ccc2C)cc1,·,·,-21%,6%,·,-9%
Cc1ccccc1OCC(O)CN1CCN(CCN2C(=O)c3cccc4cccc(c34)C2=O)CC1 (centres undefined),?,12%,-10%,-1%,1,15%
CC1(C)CC2(CC(c3ccccc3F)c3ccc(O)c(O)c3O2)NC(=S)N1 (centres undefined),10µM*,8.9µM*,?,22µM*,-5,?
N=C1C=CC=C2C1=NC1(CCCCC1)N2O,?,8.9µM*,-26%,25µM*,-48*,?
COC1CC2CCC(C)[C@](O)(O2)C(=O)C(=O)N2CCCCC2C(=O)OC(C(C)CC2CCC(O)C(OC)C2)CC(=O)C(C)/C=C(/C)C(O)C(OC)C(=O)C(C)CC(C)C=CC=C/C=C\1C (some centres undefined),·,-5%,·,·,·,·
